The list is not random: actives were taken first. Their share in the collection is about 0.44%.
ABCB6 inh 2 – inhibitors of human ABC transporter ABCB6; Q9NP58; K562-ABCB6 porphyrin accumulation, flow cytometry, 1 h; hits give low values; fluorescence ratio to DMSO, % at 10 µM; hit rate 0.19% among 360,000; AID 602162;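 active means fluorescence ratio to DMSO below 75%, the collection mean minus 3 SD; inconclusive means too few cells collected in the well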;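 further: signal is porphyrin accumulated inside mitochondria; 100% equals median channel fluorescence of DMSO control wells; lower ratio means ABCB6 inhibition with less porphyrin fluorescence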
JMJD2C inh – blocks human GASC-1 demethylase activity; Q9H3R0; GST-JMJD2C(1-420) H3K9me3 demethylation, DELFIA europium; inhibition, % at 2.35 µM; hit rate 0.069% among 330,000;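 active means more than half of a compound's replicate wells show inhibition beyond 50%, single wells judged on their own value; inconclusive means some, but no more than half, of replicates pass 50% inhibition; inactive means no replicate passes 50% inhibition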;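 further: signal counts dimethyl H3K9 product captured on neutravidin plate; 0% = median of DMSO wells and 100% = 0.3 times that DMSO median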
PolyA inh – blocks polyadenylation in yeast reporter cells | S. cerevisiae SKY197-pL101 polyadenylation reporter, beta-gal luminescence; efflux-impaired pdr1/pdr3 knockout yeast; score 100 = 6 SD above DMSO | activity score, % at 12 µM | hit rate 0.02% among 300,000;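 active means lowest replicate activity score at least 50, where 100 means six control SD above control mean; inconclusive means lowest score under 50 but half or more replicates reach 50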;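 further: yeast exposed to compound for 9 h at 30 °C; higher score means more reporter readthrough which indicates perturbed polyadenylation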
VLA-4 inh – inhibition in a human VLA-4 binding assay; VLA-4 expressing cells, ligand binding flow cytometry; inhibition, % (about 7 µM as worked out from the volumes in the protocol); hit rate 0.2% among 330,000; AID 2557; in the data active means inhibition above about 50%
Target sequence (P13612 whole entry, looked up): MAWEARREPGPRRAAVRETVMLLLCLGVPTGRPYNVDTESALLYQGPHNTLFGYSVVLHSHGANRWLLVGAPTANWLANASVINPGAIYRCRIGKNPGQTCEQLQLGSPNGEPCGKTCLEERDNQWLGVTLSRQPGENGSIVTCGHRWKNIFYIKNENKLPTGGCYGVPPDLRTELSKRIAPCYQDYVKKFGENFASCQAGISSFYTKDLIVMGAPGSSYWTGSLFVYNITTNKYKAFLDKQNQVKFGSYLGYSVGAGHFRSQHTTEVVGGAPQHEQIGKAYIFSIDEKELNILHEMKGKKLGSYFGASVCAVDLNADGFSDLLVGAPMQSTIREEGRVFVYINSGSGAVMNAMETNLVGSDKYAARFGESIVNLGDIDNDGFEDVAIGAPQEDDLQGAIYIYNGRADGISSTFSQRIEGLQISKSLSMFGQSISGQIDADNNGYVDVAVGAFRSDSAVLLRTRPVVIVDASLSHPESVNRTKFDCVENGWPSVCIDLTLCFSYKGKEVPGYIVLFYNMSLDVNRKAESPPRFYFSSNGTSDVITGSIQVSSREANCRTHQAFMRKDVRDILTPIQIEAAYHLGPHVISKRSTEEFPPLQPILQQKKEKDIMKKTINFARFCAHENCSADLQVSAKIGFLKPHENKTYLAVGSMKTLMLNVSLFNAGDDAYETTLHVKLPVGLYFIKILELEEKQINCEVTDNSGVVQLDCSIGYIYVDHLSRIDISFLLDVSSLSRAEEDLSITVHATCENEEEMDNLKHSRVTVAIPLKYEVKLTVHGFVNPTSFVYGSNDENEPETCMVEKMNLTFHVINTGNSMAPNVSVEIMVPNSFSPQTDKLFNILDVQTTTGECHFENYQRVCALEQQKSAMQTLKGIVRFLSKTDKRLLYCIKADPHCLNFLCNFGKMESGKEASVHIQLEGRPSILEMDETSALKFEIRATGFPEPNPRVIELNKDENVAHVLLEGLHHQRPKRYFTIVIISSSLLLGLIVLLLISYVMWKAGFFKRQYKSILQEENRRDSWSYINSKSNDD
VLA-4 allo CP – human VLA-4 allosteric modulation in cherry picked compounds; U937 cells, HUTS-21 LIBS mAb binding, flow cytometry; LDV ligand present at threefold Kd; inhibition, % at 6.7 µM; AID 2813; shares compounds with VLA-4 inh; hit rate 2% among 1,300; in the data active means inhibition above about 40%;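 further: 0% = ligand without compound and 100% = no ligand background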
Starred values were filed as active, the others as inactive.

Results for COC(=O)c1ccc(C(=S)N2CCCCC2)cc1 ?
ABCB6 inh 2: 77; JMJD2C inh: 9; PolyA inh: 4; VLA-4 inh: 57*; VLA-4 allo CP: 4

What do the screens show for `O=C(CSc1nnc(Cc2cc(=O)[nH]c(=O)[nH]2)n1-c1ccccc1)N1CCCC1`?
ABCB6 inh 2: 101; JMJD2C inh: 9; PolyA inh: 15; VLA-4 inh: -1; VLA-4 allo CP: 1

How did Cc1[nH]c2ccccc2c1/C=N/NC(=O)c1ccc(N)cc1 do in these assays?
ABCB6 inh 2: 103; JMJD2C inh: 10; PolyA inh: -9; VLA-4 inh: 3

Results for CCCCCCOc1ccc(N2C(=O)CC(N3CCC(C(=O)OCC)CC3)C2=O)cc1 (stereo not drawn) ?
ABCB6 inh 2: 896; JMJD2C inh: -2; PolyA inh: -22; VLA-4 inh: -10; VLA-4 allo CP: -3

How did COc1ccccc1-c1nc2ccc(Cl)cc2c(=O)n1O do in these assays?
ABCB6 inh 2: 104; JMJD2C inh: -1; PolyA inh: -5; VLA-4 inh: 42; VLA-4 allo CP: -5

Results for CCOc1ccc(CN(CCO)CCO)cc1[N+](=O)[O-] ?
ABCB6 inh 2: 99; JMJD2C inh: -11; PolyA inh: 0; VLA-4 inh: 90*; VLA-4 allo CP: 2

What do the screens show for `O=C(Nc1cccc(OC(F)(F)F)c1)C1Cc2c(-c3ccc(Cl)cc3)ccnc2O1` (stereo not drawn)?
ABCB6 inh 2: 91

How did Cc1ccnc2nc(C(=O)OCC(=O)N3CCc4ccccc43)nn12 do in these assays?
ABCB6 inh 2: 96; JMJD2C inh: -3; PolyA inh: -8; VLA-4 inh: 5

How did CC(C)CCN(CC(=O)NCc1ccc(F)cc1)S(=O)(=O)c1ccccc1F do in these assays?
ABCB6 inh 2: 97; JMJD2C inh: 14; PolyA inh: -4; VLA-4 inh: 1; VLA-4 allo CP: 0

How did CC(C)[C@H](NC(=O)N1CC(=O)Nc2ccccc21)C(=O)N[C@H](C(=O)O)c1ccccc1 do in these assays?
ABCB6 inh 2: 96; JMJD2C inh: 14; PolyA inh: -1; VLA-4 inh: 30

Results for COCCNC(=O)/C(C#N)=C/c1cccc(/C=C(\C#N)C(=O)NCCOC)c1 ?
ABCB6 inh 2: 98; JMJD2C inh: 0; PolyA inh: -12; VLA-4 inh: 50*; VLA-4 allo CP: 21

What do the screens show for `COc1ccc(NC(=O)N(C)C[C@H]2Oc3c(NC(=O)Nc4ccc5c(c4)OCO5)cccc3C(=O)N([C@H](C)CO)C[C@@H]2C)cc1`?
ABCB6 inh 2: 95; VLA-4 inh: -22

Results for NS(=O)(=O)c1ccc(NC(=O)COC(=O)c2cc([N+](=O)[O-])ccc2Cl)cc1 ?
ABCB6 inh 2: 99; JMJD2C inh: 2; PolyA inh: 3; VLA-4 inh: 1

What do the screens show for `CCOC(=O)c1c(NC(=O)COc2ncnc3sccc23)sc2c1CCC2`?
ABCB6 inh 2: 101; JMJD2C inh: -33; PolyA inh: 16; VLA-4 inh: 70*; VLA-4 allo CP: 8

What do the screens show for `O=C(Nc1ccc(Cl)cc1)OCc1cncs1`?
ABCB6 inh 2: 92; JMJD2C inh: 0; PolyA inh: 9; VLA-4 inh: 1; VLA-4 allo CP: -10

How did CCOc1ccccc1NC(=O)CSc1nc2ccccc2nc1N1CCOCC1 do in these assays?
ABCB6 inh 2: 99; JMJD2C inh: 2; PolyA inh: 14; VLA-4 inh: -8

What do the screens show for `Cc1ccc(S(=O)(=O)N(C)c2nonc2C)cc1`?
ABCB6 inh 2: 95; JMJD2C inh: 2; PolyA inh: 11; VLA-4 inh: 1

How did CSc1nc2nc(-c3ccccc3)cc(=O)n2[nH]1 do in these assays?
ABCB6 inh 2: 98; JMJD2C inh: 3; PolyA inh: 3; VLA-4 inh: 93*; VLA-4 allo CP: 5

Results for COc1ccc(-n2c(Cc3cc(=O)[nH]c(=O)[nH]3)nnc2SCC(=O)N2CCC(C)CC2)cc1 ?
ABCB6 inh 2: 98; JMJD2C inh: 0; VLA-4 inh: 10; VLA-4 allo CP: 0

How did COc1ccc(-n2c(C(C)n3nc(C)c([N+](=O)[O-])c3C)n[nH]c2=S)cc1 (stereo not drawn) do in these assays?
ABCB6 inh 2: 97; JMJD2C inh: 15; PolyA inh: 18; VLA-4 inh: -19

What do the screens show for `COc1ccccc1-c1sc2cc3c(cc2c1-c1ccc(OCCN2CCOCC2)cc1)OCO3`?
ABCB6 inh 2: 98; VLA-4 allo CP: 0

Results for CC(=O)Nc1nc(C)c(Oc2ccc(C)cc2)c(=O)[nH]1 ?
ABCB6 inh 2: 106; JMJD2C inh: -15; PolyA inh: 5; VLA-4 inh: -1

What do the screens show for `COc1ccc(CNC(=O)Cn2c(=O)oc3ccccc32)cc1OC`?
ABCB6 inh 2: 106; JMJD2C inh: 4; VLA-4 inh: 97*; VLA-4 allo CP: -11

Results for CCOc1ccc(-c2nnc3ccc(SCC(=O)N4CCCCC4)nn23)cc1 ?
ABCB6 inh 2: 89; JMJD2C inh: -11; PolyA inh: 27; VLA-4 inh: 18; VLA-4 allo CP: -1

How did COc1ccc(/C=N/NC(=O)CCc2n[nH]c(=O)[nH]c2=O)cc1O do in these assays?
ABCB6 inh 2: 93; JMJD2C inh: -11; PolyA inh: 5; VLA-4 inh: 45; VLA-4 allo CP: 2

Results for N#Cc1c(-c2c(Cl)cccc2Cl)noc1/C=C/Nc1ccc(C(=O)O)cc1 ?
ABCB6 inh 2: 104; JMJD2C inh: 3; PolyA inh: 6; VLA-4 inh: 42; VLA-4 allo CP: -2

How did CCS(=O)(=O)N1CCC(C(=O)NCc2ccc(OC)cc2OC)CC1 do in these assays?
ABCB6 inh 2: 100; JMJD2C inh: 112; PolyA inh: 0; VLA-4 inh: -6

How did Cc1csc(=Nc2ccccc2)n1C do in these assays?
ABCB6 inh 2: 94; JMJD2C inh: -28; PolyA inh: 0; VLA-4 inh: 4

How did O=c1cc(Cc2nnc(SCc3ccccc3)n2-c2ccc(Cl)cc2)[nH]c(=O)[nH]1 do in these assays?
ABCB6 inh 2: 100; JMJD2C inh: 8; PolyA inh: -5; VLA-4 inh: 2

Results for Cc1cc(C)n(-c2nc(NC(C)C)nc(NC(C)C)n2)n1 ?
ABCB6 inh 2: 90; JMJD2C inh: -2; PolyA inh: 4; VLA-4 inh: 57*; VLA-4 allo CP: 5

How did CC(=O)Oc1ccc(NC(=O)Cc2ccccc2)c(C(=O)O)c1 do in these assays?
ABCB6 inh 2: 103; JMJD2C inh: 34; PolyA inh: -7; VLA-4 inh: 52*; VLA-4 allo CP: -2

How did Cc1cccc(N2CCN(C(=O)c3ccc(Cl)c(NC4=NC5CS(=O)(=O)CC5S4)c3)CC2C)c1 (stereo not drawn) do in these assays?
ABCB6 inh 2: 86; JMJD2C inh: 6; PolyA inh: -9; VLA-4 inh: -14; VLA-4 allo CP: -6

What do the screens show for `CNc1nc(N(C)C)nc(N(C)C)n1`?
ABCB6 inh 2: 183; JMJD2C inh: 8; PolyA inh: 21; VLA-4 inh: 59*; VLA-4 allo CP: -5
